Assay results reported in PubChem BioAssay (NCI).
About 83,000 compounds went through this panel and 20% of them were active in at least one assay; those are over-represented in the sample as a whole.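 Growth was measured after 48 h exposure to one concentration of compound in 96-well plates. Values under 10 count as active.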 Calls of active or inactive are those of the source.

The molecules below were run on HOP-62 NSCLC (assay: NCI-60 one-dose screen, 48 h (100 = growth as untreated, 0 = no growth, -100 = all killed)). Settings: 10 µM unless noted.

Compound | growth
c1ccc2cc(Cn3cc(CSc4nc5ccccc5s4)nn3)ccc2c1 | 85.7% (inactive)
CN(C)Cc1cc(C(C)(C)C)cc(Br)c1O | 110% (inactive)
CCN(CC)CCOc1ccc(/C(=C(\C)Cc2ccc(OC)cc2)c2ccc(OC(=O)NCc3ccccc3)cc2)cc1 | 79.7% (inactive)
O=c1oc2ccccc2cc1-c1nn(-c2ccccc2)cc1-c1nn[nH]n1 | 90.8% (inactive)
CC1=C(Cl)C(=O)c2cc(C)ccc2C1=O | 105% (inactive)

These molecules were tested on NCI-H460 lung in the same assay as above. Settings: 10 µM unless noted.

Compound | growth
CCOC(=O)c1c(C)nc2c(c1N)C(=O)C(=O)N2Cc1ccc(OC)cc1 | 101% (inactive)
CCNC(=O)N1CCc2c(Br)c3c(c(OC)c2C1Cc1ccc(OC)cc1)OCO3 (stereo unspecified) | 15.2% (inactive)
COc1cc2c(c(OC)c1OC)CCC(c1cccc(C(=O)Nc3ccc(Br)cc3)c1)O2 (stereo unspecified) | 84% (inactive)
OC1CSSC1Cn1cnc2c(Nc3ccc(OCc4cccc(F)c4)c(Cl)c3)ncnc21 (stereo unspecified) | -6.17% (active)
Cc1ccc(OCCOCCOCCOc2ccc(C)n(O)c2=S)c(=S)n1O | 17.3% (inactive)
C=CN(C(=O)N1CCN(c2cc3c(cc2F)c(=O)c(C(=O)O)cn3C2CC2)CC1)c1nc(-c2ccc(Cl)cc2)cs1 | 23.5% (inactive)
C#CCOc1cccc(Nc2ncnc3cc(NC(=O)CCl)ccc23)c1 | -55.3% (active)
Cc1nc2ccccc2c(/C=C/c2ccc(F)cc2)c1C(=O)/C=C/c1ccccc1 | -41.9% (active)
COc1cc(/C=C/C(=O)N2CCN(C(=O)c3cc(OC)c(OC)c(OC)c3)CC2)ccc1OCCCOc1cc2c(cc1OC)C(=O)N1CCC[C@H]1C=N2 | 6.44% (active)
O=C(NC1CCC(Br)CC1)C1CCCC(S(=O)(=O)NC2CCCCC2)C1 (stereo unspecified) | 14.1% [25 µM] (inactive)
COc1cc(/C=C/c2cn[nH]c2-c2ccc(C)cc2)cc(OC)c1OC | 17.1% (inactive)
CN(C)Cc1ccc(NC(=O)c2cncc(C#Cc3cnc(N)c4ncccc34)c2)cc1C(F)(F)F | 13.3% (inactive)
COC(=O)c1c(C)nc(C)c2c1C(=O)C=C(NCc1ccccc1)C2=O | 67.1% (inactive)
N#CSc1c[nH]c2ccc(/C=C/C(=O)/C=C(O)/C=C/c3ccc4[nH]cc(SC#N)c4c3)cc12 | 12.5% (inactive)
Cc1ccc(-c2nc(SCC(=O)N3CCN(c4cc5c(cc4F)c(=O)c(C(=O)O)cn5C4CC4)CC3)nc(Cl)c2C#N)cc1 | 103% (inactive)
COC(=O)/C=C1/SC(=NCc2ccccc2)N(CCc2c[nH]c3ccccc23)C1=O | 91.8% (inactive)

Compound | growth
CN1CCOCCN(C)Cc2ccc3ccc(cc3c2)CN(C)CCOCCN(C)Cc2ccc3ccc(cc3c2)C1 | 59.5% (inactive)
COc1ccc(/C=N/Nc2c3ccccc3nc3ccccc23)cc1 | 99.5% (inactive)
C=C1C(=O)O[C@H]2[C@H]1CC/C(CNC(=O)Cc1c[nH]c3ccccc13)=C\CC[C@@]1(C)O[C@@H]21 | 29.6% (inactive)
COc1ccc2c(c1)CC[C@@H]1[C@@H]2CC[C@]2(C)c3c(cc(C#N)c4c3sc3ccccc34)C[C@@H]12 | 115% (inactive)
O=C(c1c[nH]c2ccccc12)c1n[nH]c(=S)n1-c1ccc([N+](=O)[O-])cc1 | 95.7% (inactive)
Cc1c2cnccc2c(C)c2c1c1cc(CO)ccc1n2C | -32.5% (active)
COc1cc(-c2nccc3[nH]c(-c4cccc5[nH]ccc45)nc23)cc(OC)c1OC | 7.17% (active)
Clc1ccc(-c2nc(C(Cl)Cl)nc3cc(-c4ccccc4)nn23)cc1 | -54.6% (active)
CC1=Nc2cnc(Nc3ccc(N4CCCCC4)cc3)nc2Nc2ccccc21 | 86.8% (inactive)
CN(C)c1ccc([C@@H](C(=O)Nc2cccc([N+](=O)[O-])c2)N(C(=O)c2cc3ccccc3[nH]2)c2cccc([N+](=O)[O-])c2)cc1 | 98.2% (inactive)
O=C(CSc1nnnn1-c1ccccc1)Nc1ccc(Oc2ccccc2)cc1 | 110% (inactive)
COc1cc(/C=C/C(=O)c2cccc(-n3cc(-c4ccc(Cl)cc4)[nH]c3=O)c2)ccc1O | 93.7% (inactive)
Oc1c(CN2CCC(N3CCOCC3)CC2)cc(Cc2cc(CN3CCC(N4CCOCC4)CC3)c(O)c3ncccc23)c2cccnc12 | 10.5% (inactive)
c1ccc2cc(Cn3cc(CSc4nc5ccccc5s4)nn3)ccc2c1 | 106% (inactive)
CN(C)Cc1cc(C(C)(C)C)cc(Br)c1O | 86.5% (inactive)
